Source: PubChem BioAssay (National Center for Advancing Translational Sciences (NCATS))
Sampled rows, rich in hits. Any-hit rate of the full collection: about 19%.
DT40 TDP1 no CPT = qHTS for Inhibitors of human tyrosyl-DNA phosphodiesterase 1 (TDP1): qHTS in cells in absence of CPT; DT40 Tdp1-/- hTDP1 cells, no CPT, ATP luminescence, 48 h; Potency, µM (titrated, usually from 46.2 µM), usual class: inhibitors; AID 686978, 2013; hit rate 15% among 420,000; further: nearly all actives have a fitted effect of over 55% in size
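DT40 Tdp1-/-;hTDP1 cells, no CPT (DMSO vehicle only), 400 cells/well; compounds pin-transferred; ≥48 hr, 37 °C; CellTiter-Glo 30 min RT dark, luminescence read.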
HepG2 viability = counter-screen for TGF-b inhibitors: cytotoxicity in HepG2 cells; HepG2 CAGA-GFP viability, ATP luminescence, 18 h; AID 588856; hit rate 0.76% among 410,000; Potency, µM (top dose mostly 46.1 µM), usual class: cytotoxic
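HepG2 CAGA-GFP cells (1000/well, DMEM with 1% FBS) received compound, then TGF-beta at 500 pg/mL final, and were incubated 18 hours at 37 degrees C. Viability was read by CellTiter-Glo luminescence. Media-only wells were set as complete cell-killing and DMSO as no toxicity.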
TGFb SMAD3 inh = inhibitors of TGF-b signaling. hit rate 1.2% among 410,000. AID 588855. Potency, µM (highest dose often 46.1 µM), actives largely listed as inhibitors. HepG2 CAGA-GFP TGF-b/SMAD3 reporter, GFP fluorescence, 18 h; TGF-beta stimulated, 500 pg/mL final; further: nearly all actives have a fitted effect of over 65% in size
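HEPG2 CAGA-GFP, 1000 cells/well; 2 h settle, 37 C; cpd via pin tool; TGF-b 500 pg/mL final; 18 h, 37 C; GFP imaging ex488/em500-530; %Activity normalised to -TGF-b and +DMSO controls; CRC fit, curve class.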
TDP1 cell CPT = DT40-hTDP1 cell growth loss with CPT | hit rate 12% among 420,000 | AID 686979 | Potency, µM (top dose mostly 46.2 µM), most hits filed as inhibitors | chicken DT40 Tdp1-/-;hTDP1 cells + 20 nM CPT, ATP luminescence, 48 h; further: nearly all actives have a fitted effect of over 55% in size
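Chicken DT40 Tdp1-/- cells complemented with human TDP1, 400 cells/well, exposed to compounds plus 20 nM camptothecin for at least 48 h at 37 C; viability read as ATP content by CellTiter-Glo luminescence.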
S-ASM inh = human S-ASM enzyme inhibition; placental ASM, HMU-PC fluorogenic substrate, 60 min; Potency, µM (top dose mostly 57.5 µM), hits mostly inhibitors; hit rate 0.006% among 340,000
Target sequence (P17405 47-631 limits assumed): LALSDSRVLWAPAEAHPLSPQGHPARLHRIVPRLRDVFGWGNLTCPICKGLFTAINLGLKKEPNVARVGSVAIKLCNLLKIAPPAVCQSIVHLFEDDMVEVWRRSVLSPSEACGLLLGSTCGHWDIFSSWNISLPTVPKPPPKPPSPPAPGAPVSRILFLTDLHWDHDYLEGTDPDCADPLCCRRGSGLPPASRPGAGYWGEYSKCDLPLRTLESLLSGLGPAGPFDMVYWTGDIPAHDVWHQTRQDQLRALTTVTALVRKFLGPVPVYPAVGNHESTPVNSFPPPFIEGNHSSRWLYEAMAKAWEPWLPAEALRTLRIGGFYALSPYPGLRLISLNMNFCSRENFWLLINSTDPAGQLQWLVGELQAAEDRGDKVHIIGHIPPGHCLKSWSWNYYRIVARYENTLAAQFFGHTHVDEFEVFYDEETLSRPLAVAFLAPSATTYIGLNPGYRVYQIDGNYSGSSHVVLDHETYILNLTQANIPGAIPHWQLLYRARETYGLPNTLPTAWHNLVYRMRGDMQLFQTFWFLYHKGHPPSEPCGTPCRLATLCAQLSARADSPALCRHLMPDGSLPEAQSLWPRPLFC
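Fluorescence read-out (Ex 386 nm, Em 447 nm) after stopping the reaction at pH 10. Enzyme: ASM from human placenta; substrate HMU-PC0, 9 uM final; 60 min, 37 °C. Compound preincubation 10 min, ambient temperature.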
IL1B secr inh = blocks inflammasome-driven IL-1 beta release | activity change, % at 57.5 µM | THP-1 LPS/ATP IL-1B secretion, AlphaLISA, 16 h; stronger effect = lower value | hit rate 4.7% among 360,000 | AID 743279; in the data active means activity change below about -50%; inconclusive means mostly about -30% to -49%
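THP-1 cells pretreated 1 hr with compounds (up to 57.5 uM final), then stimulated with LPS (250 ng/mL final) plus ATP (1.25 mM final); secreted IL-1B measured by AlphaLISA after 16 hr, decreased signal indicating inhibition.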
Numbers stand for hits. Unless noted, the call rests on the fitted dose curve; in most records, active means well fitted curve in the direction sought with a large enough effect; inconclusive means small, poorly fitted or top-dose-only effect, or another doubt; inactive means no such curve, though single readings can be large; an effect the other way counts as inactive or inconclusive.

For CCSc1ncc(Cl)c(C(=O)Nc2ccc(S(N)(=O)=O)cc2)n1 the results were DT40 TDP1 no CPT inconclusive, HepG2 viability inactive, TGFb SMAD3 inh inactive, TDP1 cell CPT inactive, S-ASM inh inactive and IL1B secr inh -59.
Screening CCOC(=O)c1cnc(SCc2nc(N)nc(Nc3ccccc3)n2)nc1N returned DT40 TDP1 no CPT 16µM, HepG2 viability inactive, TGFb SMAD3 inh inactive, TDP1 cell CPT 16µM, S-ASM inh inactive and IL1B secr inh inactive.
COCCNC(=O)/C(C#N)=C/c1cc(Br)c(O)c(OC)c1 was read as DT40 TDP1 no CPT inactive, HepG2 viability inactive, TGFb SMAD3 inh inactive, TDP1 cell CPT inactive, S-ASM inh inactive and IL1B secr inh inactive.
O=c1c(Cl)c(Cl)cnn1Cc1ccc(F)cc1 was read as DT40 TDP1 no CPT 13µM, HepG2 viability inactive, TGFb SMAD3 inh inconclusive, TDP1 cell CPT inactive, S-ASM inh inactive and IL1B secr inh -98.8.
Screening O=c1[nH]c(Nc2nc3ccccc3o2)nc2c1CCCC2 returned DT40 TDP1 no CPT 4.11µM, HepG2 viability inactive, TGFb SMAD3 inh inconclusive, TDP1 cell CPT 2.91µM, S-ASM inh inactive and IL1B secr inh -100.8.
Screening COc1ccccc1-n1c(/C=C/c2c(C)n(C)c3ccccc23)nc2ccccc2c1=O returned DT40 TDP1 no CPT 3.7µM, HepG2 viability inactive, TGFb SMAD3 inh inconclusive and TDP1 cell CPT inconclusive.
Screening Cc1ccc2nc(-c3cccc(NC(=O)c4cccc5ccccc45)c3)oc2c1 returned DT40 TDP1 no CPT inconclusive, HepG2 viability inactive, TGFb SMAD3 inh inactive and TDP1 cell CPT inconclusive.
For CCN(C(=O)C(C)Sc1ccc(S(=O)(=O)N2CCOCC2)cn1)c1ccccc1 (centres undefined) the results were DT40 TDP1 no CPT 18µM, HepG2 viability inactive, TGFb SMAD3 inh inactive, TDP1 cell CPT inconclusive, S-ASM inh inactive and IL1B secr inh inactive.
Screening CCOC(=O)c1[nH]c(C)c(CCC(=O)Nc2cc(Cl)c(OC)cc2OC)c1C returned DT40 TDP1 no CPT inconclusive, HepG2 viability inactive, TGFb SMAD3 inh inactive and TDP1 cell CPT inconclusive.
`C[C@@H]1C[C@@H]2[C@H]3CCC4=CC(=O)C=C[C@]4(C)[C@]3(F)[C@@H](O)C[C@@]2(C)[C@@]1(O)C(=O)CO` gave DT40 TDP1 no CPT inactive and TDP1 cell CPT inactive.
For COc1ccc(-c2nc3c(c(SCC(=O)N4CCCCC4)n2)Cc2cc(Cl)ccc2O3)cc1 the results were DT40 TDP1 no CPT inactive, HepG2 viability inactive, TGFb SMAD3 inh inactive and TDP1 cell CPT inactive.
Screening Cc1nn(-c2ccc(F)cc2)c2nc(N)c(C#N)c(-c3ccc(O)c(O)c3)c12 returned DT40 TDP1 no CPT 23µM, HepG2 viability inactive, TGFb SMAD3 inh inconclusive, TDP1 cell CPT 16µM, S-ASM inh inactive and IL1B secr inh inactive.
For Cc1cc(C)n(CCC(=O)N/N=C/c2ccc(O)cc2O)n1 the results were DT40 TDP1 no CPT 23µM, HepG2 viability inactive, TGFb SMAD3 inh inactive, TDP1 cell CPT inconclusive, S-ASM inh inactive and IL1B secr inh inactive.
Screening Cc1ccc(S(=O)(=O)N2CCCCC2)cc1NC(=O)c1cc(=O)[nH]c2ccccc12 returned DT40 TDP1 no CPT inactive, HepG2 viability inactive, TGFb SMAD3 inh inactive, TDP1 cell CPT inactive, S-ASM inh inactive and IL1B secr inh inactive.
For CCN1/C(=C2/SC(=S)N(NC(C)=O)C2=O)Sc2ccc(OC)cc21 the results were DT40 TDP1 no CPT inconclusive, HepG2 viability inactive, TGFb SMAD3 inh inactive, TDP1 cell CPT inconclusive, S-ASM inh inactive and IL1B secr inh inactive.
CN(CC(=O)N1CCN(Cc2ccccc2)CC1)S(=O)(=O)c1ccc(Br)cc1 was read as DT40 TDP1 no CPT inconclusive, HepG2 viability inactive, TGFb SMAD3 inh inactive, TDP1 cell CPT inconclusive, S-ASM inh inactive and IL1B secr inh inactive.
